Results filed as inconclusive are left out. Where a call stands in place of a potency, no number is given. Values without a mark were called inactive. Active and inactive are the calls of the source. Calls come from the whole dose curve; as a rule, active = well fitted inhibition curve with a large enough effect; inconclusive = small, poorly fitted or top-dose-only effect; inactive = no such curve, though single readings can be large or run the other way.
test: NS1 protein of Zika virus - qHTS assay to identify small molecule inhibitors in human HEK 293 cells (AID 1347053); settings: HEK293 ZIKV MR766 infection, NS1 TR-FRET, 24 h; series mostly up to 46.1 µM; note: nearly all actives have a fitted effect of over 55% in size
Source text: National Center for Advancing Translational Sciences [NCATS]
Johns Hopkins University School of Medicine
The non-structural 1 (NS1) protein of zika virus is known to associate with the viral replication complex. This cell-based TR-FRET ZIKV NS-1 assay measures the increased NS-1 protein in human HEK 293 cells after a 24-hour Zika virus infection by a TR-FRET assay readout. A decrease in the Time-resolved fluorescence energy transfer (TR-FRET) signal in this assay by small molecule treatment indicates an inhibitory effect of the small molecule on the expression of Zika virus NS1 correlating with Zika virus replication.
HEK 293 cells were cultured in EMEM (ATCC, Cat. # 30-2003) medium with 10% fetal bovine serum (GE healthcare Life Sciences, Cat. # SH30071.03), and 1% Pen/Strep (Gibco, Cat. # 15140-122). Cells were seeded in the assay plate and incubated at 37 C with 5% CO2 for 20 hours. Compounds were added to cells and incubated for one hour before addition of ZIKV MR766 strain solution to cells (MOI = 0.5). After an incubation at 37 C for 24 hours, the reagent mixture of TR-FRET ZIKV NS1 assay using two anti-ZIKV NS1 antibodies was added to assay plates. The TR-FRET signals in assay plates were measured using an Envision plate reader (PerkinElmer). Data were normalized by using the cell-containing wells without ZIKV as a negative control (0% NS-1) and wells containing ZIKV infected cells as a positive control (100% NS-1 level).
Potency is the fitted concentration of half-maximal effect.

Compound | Potency | activity change, negative = inhibition
Fc1ccc(C(c2ccc(F)cc2)N2CCNCC2)cc1 | inactive | –
COc1cc(C(=O)NC2CCCNC2)cc(OC)c1OC (stereo not given) | inactive | –
COc1cc2c(cc1OC)CN(C(=O)[C@H](C)N[C@@H](CCc1ccccc1)C(=O)O)[C@H](C(=O)O)C2 | inactive | –
NS(=O)(=O)c1cc(C(=O)NN2C[C@H]3[C@H]4CCC(C4)[C@H]3C2)ccc1Cl | inactive | –
CC(C)NC(=O)c1ccc(C=O)cc1 | inactive | –
CN1CC(=O)N2[C@H](c3ccc4c(c3)OCO4)c3[nH]c4ccccc4c3C[C@@H]2C1=O | inactive | –
Cc1onc(-c2ccccc2)c1C(=O)Cl | inactive | –
CC(C)=CCC/C(C)=C/CC/C(C)=C/C(=O)OCC(=O)[C@@]1(O)CC[C@H]2[C@@H]3CCC4=CC(=O)C=C[C@]4(C)[C@H]3[C@@H](O)C[C@@]21C | inactive | –
CCCC(=O)OCOC(=O)C1=C(C)NC(C)=C(C(=O)OC)C1c1cccc(Cl)c1Cl (stereo not given) | inactive | –
CC(C)(C)c1cc(C=O)cc(C(C)(C)C)c1O | inactive | –
O=[N+]([O-])c1ccc(O)c2ncccc12 | 6.31 µM (active) | –
O=C(CCCCCCCCC#CI)Oc1ccccc1 | inactive | –
Nc1ncnc2n[nH]c(Nc3ccc(F)cc3)c12 | inactive | –
CC1CN(c2cc3c(cc2F)c(=O)c(C(=O)O)cn3-c2ccc(F)cc2F)CCN1 (stereo not given) | – | -15.5% [at 4.81 µM]
COC(=O)c1cc(Cl)ccc1NS(=O)(=O)C(F)(F)F | inactive | –
COc1cc(S(N)(=O)=O)cc(C(=O)O)c1OC | inactive | –
O=C1Nc2ccccc2C1(c1ccc(O)cc1)c1ccc(O)cc1 | inactive | –
C[C@@]12CCC[C@H]1[C@@H]1CC[C@H]3C[C@@H](O)CC[C@]3(C)[C@H]1CC2 | inactive | –
CCC(CN)=C(c1ccccc1)c1ccccc1 | inactive | –
C=CCNc1nc(NCC=C)nc(N2CCN(C(c3ccc(F)cc3)c3ccc(F)cc3)CC2)n1 | inactive | –

Compound | Potency | activity change, negative = inhibition
Nc1c(NC/C=C\COc2cc(CN3CCCCC3)ccn2)c(=O)c1=O | inactive | –
O=C1CC(c2ccc(Cl)cc2)CC(=O)N1 | inactive | –
CN1Cc2cc(C(=O)N3CCC(C4CCNCC4)CC3)ccc2N[C@@H](CC(=O)O)C1=O | inactive | –
N#C/C(=C1/SC[C@@H](c2ccc(Cl)cc2Cl)S1)n1ccnc1 | inactive | –
Cc1c(F)cc2c(=O)c(C(=O)O)cn3c2c1CCC3C (stereo not given) | inactive | –
C[C@@H](C1=C(CCN(C)C)Cc2ccccc21)c1ccccn1 | inactive | –
CCC(=O)O[C@H]1[C@H](O[C@@H]2[C@@H](C)[C@H](O[C@H]3C[C@@](C)(OC)[C@@H](O)[C@H](C)O3)[C@@H](C)C(=O)O[C@H](CC)[C@@](C)(O)[C@H](O)[C@@H](C)C(=O)[C@H](C)C[C@@]2(C)O)O[C@H](C)C[C@@H]1N(C)C | inactive | –
COCCc1ccc(OCC2CO2)cc1 (stereo not given) | inactive | –
CC(C)OP(=O)(CP(=O)(OC(C)C)OC(C)C)OC(C)C | inactive | –
Cc1c(N)cccc1C(F)(F)F | inactive | –
N#CSCC(=O)O | inactive | –
CCOC(=O)O[C@]1(C(=O)OCCl)CC[C@H]2[C@@H]3CCC4=CC(=O)C=C[C@]4(C)[C@H]3[C@@H](O)C[C@@]21C | inactive | –
Cc1sccc1Br | inactive | –
NS(=O)(=O)c1cc2c(cc1Cl)CN(C1CCCCC1)C2=O | inactive | –
CC1CCCCN1CCCOC(=O)c1ccc(OC2CCCCC2)cc1 (stereo not given) | inactive | –
CC[N+](CC)(CC)CCOC(=O)C(C1CCCC1)C1CCCC1 | inactive | –
C#CC(C)(CC)OC(=O)c1ccccc1C(=O)O (stereo not given) | inactive | –
O=C(CCC1CCN(Cc2ccccc2)CC1)c1ccc2c(c1)NCCCC2 | inactive | –
CC(=O)c1ccc(O)c(C(N)=O)c1 | inactive | –
C[C@H]1C[C@H]2[C@@H]3CCC4=CC(=O)C=C[C@]4(C)[C@H]3C(=O)C[C@]2(C)[C@@]1(O)C(=O)CO | inactive | –
